Experimental data as given in PubChem BioAssay.
The source made the active and inactive calls.

Tests used:
Albumin (Bos taurus) = Albumin (Bos taurus) (UniProt P02769); test: compounds binding labelled BSA control protein – biochemical, small-molecule microarray, Alexa647 label, 635/667 nm fluorescence, artefact control for SMM control protein annotation, profiling panel (AID 1118); conditions: BSA-A647 binding, fluorescence 635 nm, higher = more signal;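 note: score merges 667 nm emission intensity and signal-to-noise per printed compound spot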
Sequence of Albumin (Bos taurus) (P02769 whole entry, looked up): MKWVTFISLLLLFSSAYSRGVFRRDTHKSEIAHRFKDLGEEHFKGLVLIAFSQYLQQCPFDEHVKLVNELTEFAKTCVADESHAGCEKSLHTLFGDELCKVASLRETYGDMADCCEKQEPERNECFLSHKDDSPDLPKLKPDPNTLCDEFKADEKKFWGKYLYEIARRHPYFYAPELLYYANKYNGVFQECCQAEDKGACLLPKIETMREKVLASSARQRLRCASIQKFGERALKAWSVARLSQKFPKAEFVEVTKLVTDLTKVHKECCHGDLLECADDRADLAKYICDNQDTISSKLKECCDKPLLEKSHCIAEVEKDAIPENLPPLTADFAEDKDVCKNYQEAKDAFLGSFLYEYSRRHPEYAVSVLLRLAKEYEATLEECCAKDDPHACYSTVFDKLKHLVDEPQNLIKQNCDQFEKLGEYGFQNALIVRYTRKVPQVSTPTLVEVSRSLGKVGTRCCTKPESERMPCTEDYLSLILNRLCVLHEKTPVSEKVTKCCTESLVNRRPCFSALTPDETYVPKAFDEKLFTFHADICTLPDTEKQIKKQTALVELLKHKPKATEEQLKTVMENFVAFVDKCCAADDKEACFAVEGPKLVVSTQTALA

[1] = probe aXIP binding to arrayed compounds – biochemical, NeuroSMM set, 635/667 nm fluorescence, primary screen (AID 1119); conditions: small-molecule microarray, higher = more signal, called active from +8 up or from −8 down;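 note: probe is the protein aXip251-270 applied at 1 µg/mL to compound-printed slides; binding of probe to printed compounds measured as 667 nm fluorescence plus signal to noise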
[2] = probe aNOTCH3 binding on compound microarray – biochemical, small-molecule microarray, 635/667 nm fluorescence, primary screen (AID 1120); conditions: higher = more signal;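 note: probe is a biotin-tagged antibody raised against NOTCH3 rather than NOTCH3 protein; score merges spot fluorescence near 667 nm with spot signal to noise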
[3] = probe aNOTCH2 binding on compound microarray – biochemical, small-molecule microarray, 635/667 nm fluorescence, primary screen (AID 1121); conditions: higher = more signal;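 note: score merges feature fluorescence read at 667 nm with its signal to noise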
[4] = molecular target: Carbonic anhydrase 2 (Homo sapiens) (UniProt P00918); test: compounds binding carbonic anhydrase 2 – biochemical, small-molecule microarray, Alexa647-labelled CAII, profiling panel (AID 1122); conditions: CAII-A647 binding fluorescence, higher = more signal
[5] = COS7 lysate on small-molecule microarray, probe aHis, 635 nm (AID 1123); conditions: COS7 cell lysate, fluorescence, higher = more signal;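 note: z-score combines 667nm fluorescence intensity with signal-to-noise per printed compound spot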
[6] = probe aLAP1 signal on lysate-treated microarray – cell lysate, small-molecule microarray, COS7 lysate, primary screen (AID 1124); conditions: probe aLAP1, fluorescence, higher = more signal;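 note: lysate comes from COS7 cells expressing LAP1 and is applied at 0.3 µg/mL; score merges spot fluorescence near 667 nm with signal-to-noise over triplicate slides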
Sam68 (KHDRBS1) = test: compounds binding KHDRBS1 protein – biochemical, small-molecule microarray, 635 nm fluorescence, primary screen (AID 1125); conditions: higher = more signal;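 note: score merges 667 nm channel intensity with signal to noise over triplicate slides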
[7] = tested on: Chordin-like protein 2 (CHRDL2); test: compounds binding chordin-like 2 – biochemical, small-molecule microarray, 635 nm fluorescence, primary screen (AID 1126); conditions: fluorescence 635 nm, higher = more signal;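 note: printed compound slides probed with Chrdl2 protein at 4 µg/mL for 1 h at 4 C; score merges 667 nm emission intensity with signal to noise over three replicate slides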
[8] = molecular target: Concanavalin-A (Canavalia ensiformis) (UniProt P02866); test: compounds binding concanavalin A lectin – biochemical, small-molecule microarray, Alexa647 label, 635 nm, artefact control for SMM control protein annotation, primary screen (AID 1127); conditions: ConA-A647 binding fluorescence, higher = more signal;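 note: z combines 667 nm emission intensity with signal-to-noise across three replicate slides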
Sequence of Concanavalin-A (Canavalia ensiformis) (P02866 whole entry, looked up): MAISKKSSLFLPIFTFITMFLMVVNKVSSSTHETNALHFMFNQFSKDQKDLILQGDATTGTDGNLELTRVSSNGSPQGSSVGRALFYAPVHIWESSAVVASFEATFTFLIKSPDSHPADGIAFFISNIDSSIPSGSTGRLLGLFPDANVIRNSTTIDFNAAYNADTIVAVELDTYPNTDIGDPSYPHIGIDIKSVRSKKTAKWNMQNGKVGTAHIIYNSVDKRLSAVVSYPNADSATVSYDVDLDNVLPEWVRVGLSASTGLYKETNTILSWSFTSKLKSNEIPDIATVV

[9] = compounds binding Alexa647 anti-His antibody – biochemical, small-molecule microarray, 635 nm fluorescence, artefact control for SMM control protein annotation, primary screen (AID 1128); conditions: higher = more signal;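 note: score merges feature fluorescence with signal-to-noise for each printed compound spot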
[10] = tested on: Human papillomavirus type 1a E7 protein (residues 1-88); test: HPV1a E7 small-molecule binders, primary screen, biochemical, small-molecule microarray, residues 1-88, 635 nm (AID 1129); conditions: small-molecule microarray binding, fluorescence 635 nm; higher = more signal
[11] = molecular target: Focal adhesion kinase 1 (Homo sapiens) (UniProt Q05397); test: PTK2 protein binding on printed compound slides – biochemical, small-molecule microarray, 635/667 nm fluorescence, BSA, DTT, primary screen (AID 1130); conditions: 635 nm fluorescence, higher = more signal;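 note: composite of spot emission at 667 nm and signal to noise over triplicate slides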
Sequence of Focal adhesion kinase 1 (Homo sapiens) (Q05397 whole entry, looked up): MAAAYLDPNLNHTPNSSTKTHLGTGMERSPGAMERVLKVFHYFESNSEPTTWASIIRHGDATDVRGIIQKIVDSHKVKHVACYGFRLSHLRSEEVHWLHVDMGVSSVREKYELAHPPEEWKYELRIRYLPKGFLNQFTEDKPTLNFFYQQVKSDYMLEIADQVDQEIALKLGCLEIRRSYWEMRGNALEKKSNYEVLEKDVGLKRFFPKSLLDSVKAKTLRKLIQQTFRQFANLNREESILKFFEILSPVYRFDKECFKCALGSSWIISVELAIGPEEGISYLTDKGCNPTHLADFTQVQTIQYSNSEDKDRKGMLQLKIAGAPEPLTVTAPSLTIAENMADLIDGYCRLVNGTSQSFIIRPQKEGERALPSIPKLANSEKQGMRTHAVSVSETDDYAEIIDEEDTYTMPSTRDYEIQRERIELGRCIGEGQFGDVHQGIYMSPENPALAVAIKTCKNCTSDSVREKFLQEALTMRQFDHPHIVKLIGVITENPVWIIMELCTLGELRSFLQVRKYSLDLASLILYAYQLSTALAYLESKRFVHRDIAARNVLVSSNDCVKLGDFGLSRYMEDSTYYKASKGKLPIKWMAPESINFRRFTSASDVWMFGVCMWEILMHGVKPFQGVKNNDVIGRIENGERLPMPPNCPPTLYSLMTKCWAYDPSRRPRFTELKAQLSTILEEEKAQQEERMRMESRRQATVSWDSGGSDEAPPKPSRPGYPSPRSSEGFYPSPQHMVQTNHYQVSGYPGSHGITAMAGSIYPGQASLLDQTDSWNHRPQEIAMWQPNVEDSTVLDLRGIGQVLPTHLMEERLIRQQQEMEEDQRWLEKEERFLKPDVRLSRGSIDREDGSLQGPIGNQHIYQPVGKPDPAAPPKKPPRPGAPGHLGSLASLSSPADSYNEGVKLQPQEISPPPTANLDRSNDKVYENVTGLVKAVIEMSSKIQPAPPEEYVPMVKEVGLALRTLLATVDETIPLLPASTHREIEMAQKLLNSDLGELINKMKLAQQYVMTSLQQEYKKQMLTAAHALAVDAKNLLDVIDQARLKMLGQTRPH

[12] = tested on: Fibrinogen (Alexa647-labelled); test: Alexa647-fibrinogen binding to printed small molecules – biochemical, small-molecule microarray, 635/667 nm fluorescence, artefact control for SMM control-protein annotation, profiling panel (AID 1131); conditions: fibrinogen-A647 binding fluorescence, higher = more signal;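 note: z-score merges 667 nm fluorescence with per-spot signal-to-noise over triplicate slides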
[13] = molecular target: Follistatin (Homo sapiens) (UniProt P19883); test: FST protein binding to printed compounds – biochemical, small-molecule microarray, 635/667 nm fluorescence, primary screen (AID 1132); conditions: 635 nm fluorescence, higher = more signal
Sequence of Follistatin (Homo sapiens) (P19883 whole entry, looked up): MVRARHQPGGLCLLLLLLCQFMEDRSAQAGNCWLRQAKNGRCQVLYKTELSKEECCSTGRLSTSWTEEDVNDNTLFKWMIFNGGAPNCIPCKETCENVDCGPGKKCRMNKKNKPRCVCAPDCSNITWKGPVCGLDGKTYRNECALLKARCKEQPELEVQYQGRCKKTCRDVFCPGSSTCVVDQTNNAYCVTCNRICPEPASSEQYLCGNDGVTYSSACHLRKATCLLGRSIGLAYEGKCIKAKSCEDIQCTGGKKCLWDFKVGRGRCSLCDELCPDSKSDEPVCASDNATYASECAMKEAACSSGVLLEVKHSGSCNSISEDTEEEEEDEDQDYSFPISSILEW

[14] = molecular target: Fibroblast growth factor 2 (Homo sapiens) (UniProt P09038); test: basic fibroblast growth factor binding to printed compounds – biochemical, small-molecule microarray, 635/667 nm fluorescence, primary screen (AID 1133); conditions: FGF2, fluorescence 635/667, higher = more signal
Sequence of Fibroblast growth factor 2 (Homo sapiens) (P09038 whole entry, looked up): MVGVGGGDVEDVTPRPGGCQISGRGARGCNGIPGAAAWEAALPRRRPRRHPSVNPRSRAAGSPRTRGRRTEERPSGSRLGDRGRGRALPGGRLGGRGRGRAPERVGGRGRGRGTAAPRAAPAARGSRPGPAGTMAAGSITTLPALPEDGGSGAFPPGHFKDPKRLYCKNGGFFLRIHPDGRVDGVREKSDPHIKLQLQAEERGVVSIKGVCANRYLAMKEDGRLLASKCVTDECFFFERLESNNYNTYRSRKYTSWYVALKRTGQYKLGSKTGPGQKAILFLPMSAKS

[15] = JC-1 mitochondrial potential readout, lung cancer cells – cell-based, A549, JC-1 fluorescence, basal, 24 h, 100 nL, profiling panel (AID 1138); conditions: higher = more signal;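 note: A549 lung adenocarcinoma cells under basal conditions with no added stimulus; test concentration not given here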
Lefty1 = Lefty1 protein binding to printed compounds – biochemical, small-molecule microarray, 635/667 nm fluorescence, primary screen (AID 1139); conditions: fluorescence 635/667, higher = more signal
[16] = tested on: wheat germ agglutinin (Triticum aestivum), Alexa647-labelled; test: Alexa647-WGA lectin binding to printed small molecules – biochemical, small-molecule microarray, 635/667 nm fluorescence, artefact control for SMM control-protein annotation, profiling panel (AID 1140); conditions: WGA-A647 binding, 635 nm fluorescence, higher = more signal;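 note: score merges 667 nm feature emission with signal to noise over triplicate slides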
[17] = molecular target: Luciferin 4-monooxygenase (Photinus pyralis) (UniProt P08659); test: inhibition of purified Photinus pyralis luciferase – biochemical, luminescence, purified enzyme, 2006 set, primary screen (AID 1141); conditions: purified firefly luciferase, SteadyGlo luminescence, 30 min; higher = more signal, called active from +8 up or from −8 down;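 note: cell-free assay with purified firefly luciferase at 100 ng per well in PBS; test concentration not given here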
Sequence of Luciferin 4-monooxygenase (Photinus pyralis) (P08659 whole entry, looked up): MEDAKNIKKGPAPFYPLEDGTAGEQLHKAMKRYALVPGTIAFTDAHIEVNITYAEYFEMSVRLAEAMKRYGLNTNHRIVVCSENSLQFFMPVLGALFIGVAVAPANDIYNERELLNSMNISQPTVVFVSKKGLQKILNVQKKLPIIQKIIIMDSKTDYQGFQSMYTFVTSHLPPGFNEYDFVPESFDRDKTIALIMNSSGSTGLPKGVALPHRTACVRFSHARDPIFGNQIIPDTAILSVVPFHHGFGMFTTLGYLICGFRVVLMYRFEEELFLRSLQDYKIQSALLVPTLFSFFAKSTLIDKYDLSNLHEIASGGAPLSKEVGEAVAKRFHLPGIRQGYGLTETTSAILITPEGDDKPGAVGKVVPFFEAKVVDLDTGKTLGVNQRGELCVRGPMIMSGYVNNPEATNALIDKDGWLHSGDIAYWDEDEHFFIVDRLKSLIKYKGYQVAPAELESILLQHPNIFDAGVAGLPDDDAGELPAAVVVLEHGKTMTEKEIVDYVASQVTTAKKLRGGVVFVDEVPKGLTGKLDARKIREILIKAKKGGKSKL

| SMILES | composite z-score (Albumin (Bos taurus)) | composite Z-score [1] | composite z-score [2] | composite z-score [3] | composite z-score [4] | composite z-score [5] | composite z-score [6] | composite z-score (Sam68 (KHDRBS1)) | composite z-score [7] | composite z-score [8] | composite z-score [9] | composite z-score [10] | composite z-score [11] | composite z-score [12] | composite z-score [13] | composite z-score [14] | z-score [15] | composite z-score (Lefty1) | composite z-score [16] | z-score [17] |
| --- | --- | --- | --- | --- | --- | --- | --- | --- | --- | --- | --- | --- | --- | --- | --- | --- | --- | --- | --- | --- |
| CCOC(=O)CCN1C(=O)[C@H]2[C@H]3[C@H](O)[C@H](O)CC(=NNC(=O)OCc4ccc(OC)cc4)[C@H]3CC[C@H]2C1=O | 0.33 | 0.0321 (inactive) | -0.0328 | -0.061 | -0.0767 | 0.205 | -0.0428 | 0.576 | 0.382 | -0.0813 | -0.0305 | 0.568 | 0.0684 | 0.446 | -0.0495 | 0.0077 | -0.734 | 0.161 | 0.282 | 0.624 (inactive) |
| O=C1[C@H]2[C@H]3[C@H](O)[C@H](O)CC(=NOC[C@@H](O)COCc4ccco4)[C@@H]3CC[C@H]2C(=O)N1C1CCCCC1 | 0.0451 | -0.415 (inactive) | 0.149 | -0.251 | 0.057 | -0.39 | -0.0177 | 0.827 | 1.52 | -0.421 | 0.0182 | -0.244 | -0.569 | -0.811 | 1.22 | 1.37 | -0.144 | 1.58 | -0.284 | 0.0055 (inactive) |
| C[C@@H]1CC[C@@H](C(=O)O)N[C@H]1c1cccc(N2CCOCC2)c1 | 0.262 | 0.227 (inactive) | 0.0624 | -0.126 | 0.295 | 0.531 | -0.581 | 0.225 | 0.224 | 0.305 | 0.06 | 0.827 | 0.455 | 0.301 | 0.769 | 0.652 | 2.11 | 0.554 | 0.227 | -1.34 (inactive) |
| CCOC(=O)[C@H](CC(C)C)NC(=O)CCC1CC(OC(=O)NCCc2ccc(F)cc2)CC2(CCCC(COC(=O)NCCOC)O2)O1 (stereo not given in full) | 0.502 | 0.795 (inactive) | -0.0573 | -0.171 | 0.0663 | 0.5 | 0.417 | 1.29 | 0.515 | 0.646 | 0.917 | 1.04 | 0.318 | 0.416 | 0.839 | 1.18 | -0.382 | 0.955 | 0.829 | 0.958 (inactive) |
| COc1ccc(COC(=O)NN=C2C[C@@H](O)[C@@H](O)[C@@H]3[C@@H]4C(=O)N([C@@H](C)c5ccccc5)C(=O)[C@@H]4CC[C@@H]23)cc1 | 0.274 | -0.228 (inactive) | -0.0697 | 0.0318 | 0.171 | -0.211 | 0.131 | -0.196 | 0.448 | 0.162 | -0.253 | 0.661 | -0.313 | 0.373 | 0.244 | 0.272 | -0.304 | 0.244 | 0.242 | 0.447 (inactive) |
| CC(=O)OC[C@H]1O[C@H](CC=NO[C@H](C)c2cn([C@@H]3COC[C@H]3O)nn2)C=C[C@@H]1OC(C)=O | 0.834 | 0.195 (inactive) | -0.182 | -0.153 | -0.0556 | -0.426 | -0.16 | -0.378 | 0.85 | -0.152 | 0.606 | 0.179 | -0.0621 | 0.897 | 0.356 | 0.396 | -0.17 | 0.42 | -0.0712 | -0.63 (inactive) |
| COC(=O)[C@H](C)NC(=O)CCC1CC(OC(=O)NCc2cccc3ccccc23)CC2(CCCC(COC(=O)NCCc3ccccc3OC)O2)O1 (stereo not given in full) | 0.707 | -0.18 (inactive) | 0.0893 | -0.185 | 0.548 | 1.06 | -0.557 | 1.3 | 0.409 | 0.917 | 1.13 | 1.18 | 0.656 | 0.661 | 0.941 | 0.544 | -0.358 | 0.89 | 0.316 | 0.603 (inactive) |
| CON=C(C)CCC(=O)OC[C@H]1O[C@H](C#Cc2ccccc2)C=C[C@@H]1Oc1ccc(C)cc1 | 0.468 | -0.054 (inactive) | -0.0111 | -0.0751 | 0.263 | 0.661 | 0.232 | 0.626 | 0.479 | 0.491 | 0.377 | 0.54 | 0.122 | 0.354 | 0.398 | 0.344 | -0.656 | 0.569 | 0.279 | -3.61 (inactive) |
| CC(=O)OC[C@H]1O[C@H](CC=NOC[C@@H](O)[C@H]2O[C@@H]3OC(C)(C)O[C@@H]3[C@H]2O)C=C[C@@H]1OC(C)=O | 0.846 | 0.0765 (inactive) | 0.116 | -0.0934 | 0.298 | 0.548 | 0.79 | 0.883 | 0.0166 | 0.976 | 0.638 | 0.702 | 0.15 | 0.727 | 0.209 | 0.583 | -0.325 | 0.385 | -0.0993 | 0.94 (inactive) |
| CCOC(=O)NN=C1C[C@@H](O)[C@@H](O)[C@@H]2[C@@H]3C(=O)N(CC)C(=O)[C@@H]3CC[C@H]12 | 0.541 | -0.415 (inactive) | -0.0879 | -0.126 | 0.448 | 0.0053 | -0.0396 | -0.221 | 0.202 | 0.173 | 0.241 | -0.351 | 0.105 | 0.569 | -0.408 | 0.0278 | -0.00768 | 0.0358 | 0.195 | -0.557 (inactive) |
| O=C1C2=CC[C@H]3C(=O)N(C4CCCCC4)C(=O)[C@H]3[C@H]2[C@H](O)[C@@H]2O[C@H]12 | 0.964 | -0.631 (inactive) | -0.199 | -0.149 | 0.335 | -0.888 | -0.17 | -2.02 | 0.0365 | -0.21 | -0.242 | -0.958 | -0.504 | 0.0555 | -0.864 | -0.682 | -1.65 | -0.455 | -0.685 | -0.389 (inactive) |
